Screens deposited in PubChem BioAssay by National Center for Advancing Translational Sciences (NCATS).
The list is not random: actives were taken first. Their share in the collection is about 8.5%.
RGS12 GoLoco inh: blocks human Gai1 binding to RGS12 GoLoco peptide, red readout | P63096 | Gai1:RGS12 GoLoco peptide FP, rhodamine, 10 min | Potency, µM (highest dose often 61.6 µM), without a hit: at the top dose activity, negative = inhibition, usual class: inhibitors | actives 0.44% (n = 230,000) | AID 880; active = well fitted inhibition curve with a large enough effect, not every such curve was filed as active; inactive = no such curve, though single readings can be large or run the other way; note: potency is the fitted concentration of half-maximal effect; nearly all actives have a fitted effect of over 30% in size
Target sequence (P63096 whole entry, looked up): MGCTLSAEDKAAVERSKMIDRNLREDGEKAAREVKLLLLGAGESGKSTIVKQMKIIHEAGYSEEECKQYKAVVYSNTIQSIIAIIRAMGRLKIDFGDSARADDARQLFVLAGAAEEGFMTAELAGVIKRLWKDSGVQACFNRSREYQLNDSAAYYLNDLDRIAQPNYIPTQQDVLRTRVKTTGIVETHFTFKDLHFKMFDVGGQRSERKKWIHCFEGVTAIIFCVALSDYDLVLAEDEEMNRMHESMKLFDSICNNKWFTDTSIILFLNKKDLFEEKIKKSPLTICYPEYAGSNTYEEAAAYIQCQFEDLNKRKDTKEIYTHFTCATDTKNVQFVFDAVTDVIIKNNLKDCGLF
NPSR antag: neuropeptide S receptor (human) antagonism, cAMP; Q6W5P4; CHO-NPSR cells, cAMP TR-FRET, antagonist mode; actives 1% (n = 220,000); Potency, µM (series often up to 38.3 µM), without a hit: at the highest dose activity change, negative = inhibition, hits mostly inhibitors; active = well fitted curve in the direction sought with a large enough effect; inconclusive = small, poorly fitted or top-dose-only effect, or another doubt; inactive = no such curve, though single readings can be large; an effect the other way counts as inactive or inconclusive; note: potency is the fitted concentration of half-maximal effect; nearly all actives have a fitted effect of over 50% in size
FBPA coupling cs: coupling enzyme interference in Giardia aldolase counter-screen. activity change, negative = inhibition, % at 58.2 µM, hits read low. coupling enzyme system counterscreen, AmpLite Red fluorescence. actives 0.67% (n = 290,000); in the data active = activity change below about -30%
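Final compound at 57.5 uM, incubated 10 min at RT with coupling enzyme reagent (glyceraldehyde-3-phosphate), then 20 min with substrate and AmpLite Red detection. Fluorescence read at 525/598 nm; tests interference with the coupling assay, not aldolase inhibition.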
ALDH1A1 inh: ALDH1A1 (human) enzyme inhibition | P00352 | Purified ALDH1A1, NADH fluorescence, propionaldehyde substrate | Potency, µM (highest dose often 75.3 µM), for inactives: at the top dose activity, negative = inhibition, usual class: inhibitors | actives 7.3% (n = 220,000);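 note: potency is the fitted concentration of half-maximal effect; plate controls were no enzyme wells and a reference inhibitor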
JMJD2E inh: JMJD2E (human) inhibition; B2RXH2; JMJD2E catalytic domain, FDH-coupled NADH fluorescence (FDH is formaldehyde dehydrogenase); Potency, µM (doses to about 57.1 µM), for inactives: at the highest dose activity change, negative = inhibition, usual class: inhibitors; actives 1.6% (n = 230,000); AID 2147;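 note: potency is the fitted concentration of half-maximal effect; 0% = wells with enzyme and -100% = buffer wells without enzyme; nearly all actives have a fitted effect of over 50% in size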
Target sequence (B2RXH2 1-337 limits assumed): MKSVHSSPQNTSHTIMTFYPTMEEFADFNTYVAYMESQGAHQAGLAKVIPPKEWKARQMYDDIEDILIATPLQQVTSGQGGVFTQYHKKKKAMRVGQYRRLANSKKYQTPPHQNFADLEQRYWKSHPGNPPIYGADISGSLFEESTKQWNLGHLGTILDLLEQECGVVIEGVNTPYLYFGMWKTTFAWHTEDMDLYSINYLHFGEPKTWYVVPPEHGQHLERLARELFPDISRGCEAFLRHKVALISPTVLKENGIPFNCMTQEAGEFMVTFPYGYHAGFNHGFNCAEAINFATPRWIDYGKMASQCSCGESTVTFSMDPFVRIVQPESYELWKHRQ
Sfp inh: Sfp phosphopantetheinyl transferase inhibition | Q9F4F7 | Biochemical Sfp PPTase activity, qHTS | Potency, µM, inactives show largest response in the series, negative = inhibition, usual class: inhibitors | actives 3.5% (n = 310,000); active = well fitted curve in the direction sought with a large enough effect; inconclusive = small, poorly fitted or top-dose-only effect, or another doubt; inactive = no such curve, though single readings can be large; an effect the other way counts as inactive or inconclusive;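 note: the enzyme is Sfp with the accession as filed and its product quenches rhodamine fluorescence; potency is the fitted concentration of half-maximal effect; 0% = enzyme reaction without inhibitor and -100% = no enzyme wells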
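With Hepes-Na pH 7.6 buffer containing 10 mM MgCl2, Sfp (15 nM) modified BHQ-2-YbbR (12.5 uM) using rhodamine-CoA (5 uM). Two reads 30 minutes apart at 525/598 nm yielded each well's rate.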
The depositor's hits bear a star; [ ] = another dose, or the depositor's remark. Unless noted, calls come from the whole dose curve; as a rule, active = well fitted inhibition curve with a large enough effect (not every such curve was filed as active); inconclusive = small, poorly fitted or top-dose-only effect, or another doubt; inactive = no such curve, though single readings can be large or run the other way. Unless noted, % is set by controls: 0 for no effect and ±100 for the full control effect.

What do the screens show for `Cc1cc(OCCOCCNCc2ccccc2)ccc1C(C)C`?
FBPA coupling cs: 0.4; Sfp inh: 79.4µM*

Results for O=C(c1coc2ccc(O)cc12)C1CC1 ?
RGS12 GoLoco inh: 0.8%; NPSR antag: inconclusive; FBPA coupling cs: 1.4; ALDH1A1 inh: 2.82µM*; JMJD2E inh: 5.1%; Sfp inh: 12.6%

How did COc1ccc2nc(SCC(=O)NN)cc(C)c2c1 do in these assays?
RGS12 GoLoco inh: 11.0%; NPSR antag: -3.4%[46.1 µM]; FBPA coupling cs: -2.0; ALDH1A1 inh: 12.6µM*; JMJD2E inh: 3.2%; Sfp inh: 8.2%

How did N#CC1=C(N)SC(N)=C(C#N)C1c1cccc(O)c1 do in these assays?
RGS12 GoLoco inh: 73.5%; NPSR antag: -3.3%[46.1 µM]; FBPA coupling cs: -32.5*; ALDH1A1 inh: 25.1µM*; JMJD2E inh: inconclusive; Sfp inh: 79.4µM*

How did CCOC(=O)C1=C(C(C)=O)C(c2cccnc2)C(C#N)=C(N)O1 (configuration not stated) do in these assays?
RGS12 GoLoco inh: -31.2%; NPSR antag: -5.0%[46.1 µM]; FBPA coupling cs: -33.7*; ALDH1A1 inh: -8.4%; JMJD2E inh: inconclusive; Sfp inh: -17.3%

What do the screens show for `COc1cc(SC)ccc1C(=O)N1CCN(c2ccccc2)CC1`?
RGS12 GoLoco inh: 12.3%; NPSR antag: -7.7%; FBPA coupling cs: 2.9; ALDH1A1 inh: -4.7%; JMJD2E inh: 11.2%; Sfp inh: 15.2%

How did COC(=O)c1ccccc1NC(=O)CSc1[nH]c(=O)cc(C)c1C#N do in these assays?
RGS12 GoLoco inh: 6.3%; NPSR antag: 26.0%; FBPA coupling cs: 7.0; ALDH1A1 inh: -5.9%; JMJD2E inh: -8.4%; Sfp inh: 20.2%

How did CCCCCCCCCCCCCCCC(=O)NCCO do in these assays?
RGS12 GoLoco inh: 8.3%; NPSR antag: -5.3%[46.1 µM]; FBPA coupling cs: -3.8; ALDH1A1 inh: 0.6%; JMJD2E inh: -11.5%; Sfp inh: 3.3%

What do the screens show for `CCC(=O)N1CCc2cc(Br)cc(S(=O)(=O)NCc3ccccc3OC)c21`?
FBPA coupling cs: -0.6; Sfp inh: 2.9%

How did O=C(CN1CCN(c2ccccc2F)CC1)N1CCc2ccccc21 do in these assays?
FBPA coupling cs: -1.4; Sfp inh: 9.1%

How did CSc1ccc(NC(=O)N2CC=C(n3c(=O)[nH]c4ccccc43)CC2)cc1 do in these assays?
RGS12 GoLoco inh: -11.6%; NPSR antag: 2.8%; FBPA coupling cs: 1.5; ALDH1A1 inh: -20.3%; JMJD2E inh: 8.7%; Sfp inh: -5.9%

Results for CC1(O)CC(=O)N(c2ccccc2)O1 (configuration not stated) ?
RGS12 GoLoco inh: -0.4%; NPSR antag: 4.7%[46.1 µM]; FBPA coupling cs: -1.6; ALDH1A1 inh: 22.4µM*; JMJD2E inh: -5.4%; Sfp inh: 8.4%

Results for CCCOc1ccc(C(=O)NC2CCSc3ccccc32)cc1 (configuration not stated) ?
FBPA coupling cs: 3.7; Sfp inh: 19.0%

Results for CCOC(=O)c1ccc(NC(=O)COc2ccccc2CNCCc2ccccc2)cc1 ?
RGS12 GoLoco inh: -4.3%; NPSR antag: inconclusive; FBPA coupling cs: 6.4; ALDH1A1 inh: inconclusive; JMJD2E inh: -12.9%; Sfp inh: 50.1µM*

Results for O=[N+]([O-])c1ccc(N=Nc2c(Cl)cc(O)cc2Cl)cc1 ?
RGS12 GoLoco inh: -6.1%; NPSR antag: 7.94µM*; FBPA coupling cs: -0.3; JMJD2E inh: 13.2%; Sfp inh: 4.8%

What do the screens show for `COc1ccc(Nc2nc(N3CCCCC3)c3ccccc3n2)cc1`?
RGS12 GoLoco inh: 11.3%; NPSR antag: inconclusive; FBPA coupling cs: -0.1; ALDH1A1 inh: 12.6µM*; JMJD2E inh: -2.1%; Sfp inh: 50.1µM*

How did COC(=O)c1ccc(CSc2nc3ccc(S(=O)(=O)N4CCOCC4)cc3[nH]2)cc1 do in these assays?
RGS12 GoLoco inh: 17.2%; NPSR antag: -21.3%[46.1 µM]; FBPA coupling cs: -5.2; ALDH1A1 inh: -4.0%; JMJD2E inh: -2.2%; Sfp inh: 1.3%

How did COc1cc(NC(=O)C2CC(=O)N(CCc3ccc(F)cc3)C2)cc(OC)c1OC (configuration not stated) do in these assays?
FBPA coupling cs: -14.7; Sfp inh: -0.9%

How did CCC(=O)N1CCc2cc(S(=O)(=O)CCC(=O)N3CCN(c4ccc(F)cc4)CC3)ccc21 do in these assays?
FBPA coupling cs: 6.3; Sfp inh: 1.8%

Results for COc1ccc(CCNC(=O)Cn2c(=O)n(Cc3ccco3)c(=O)c3ccc(Cl)cc32)cc1OC ?
RGS12 GoLoco inh: -3.4%; NPSR antag: inconclusive; FBPA coupling cs: 0.6; ALDH1A1 inh: inconclusive; JMJD2E inh: 1.0%; Sfp inh: inconclusive

Results for C=CCN1C(=O)C2(OCCO2)c2cc(C)ccc21 ?
FBPA coupling cs: 0.9; Sfp inh: 7.0%

How did Cc1ccc2[nH]c(=O)c(CN(CC3CCCO3)S(=O)(=O)c3c(C)ccc4nsnc34)cc2c1 (configuration not stated) do in these assays?
RGS12 GoLoco inh: -9.9%; NPSR antag: -10.9%[46.1 µM]; FBPA coupling cs: -0.8; ALDH1A1 inh: inconclusive; JMJD2E inh: 0.8%; Sfp inh: 4.3%

How did O=C(Nc1ccccc1Cl)C1CCN(S(=O)(=O)c2cccc3nonc23)CC1 do in these assays?
FBPA coupling cs: 6.9; Sfp inh: -13.2%

How did COc1ccc2cc(CN(Cc3ccco3)Cc3nnnn3C3CCCCC3)c(=O)[nH]c2c1 do in these assays?
RGS12 GoLoco inh: 4.7%; NPSR antag: inconclusive; FBPA coupling cs: -2.4; ALDH1A1 inh: 7.94µM*; JMJD2E inh: -10.5%; Sfp inh: -13.3%

Results for CS(=O)(=O)N(CC(=O)N/N=C/c1cc([N+](=O)[O-])ccc1Cl)c1ccccc1 ?
RGS12 GoLoco inh: 0.9%; NPSR antag: -28.6%[46.1 µM]; FBPA coupling cs: -14.3; ALDH1A1 inh: 3.7%; JMJD2E inh: 2.3%; Sfp inh: -12.7%

What do the screens show for `O=C(O)C1(c2ccccc2)CCN(S(=O)(=O)c2ccccc2)CC1`?
FBPA coupling cs: 1.9; Sfp inh: 15.2%

What do the screens show for `Cc1cc(/C=C2\NC(=O)NC2=O)c(C)n1-c1ccc(N2CCOCC2)cc1`?
RGS12 GoLoco inh: -1.1%; NPSR antag: 29.4%; FBPA coupling cs: -14.2; ALDH1A1 inh: 25.1µM*; JMJD2E inh: 15.8µM*; Sfp inh: -0.4%

How did C/C=C/C(=O)[C@@H](C)[C@@H](/C=C/C[Si](C)(C)C)c1ccccc1 do in these assays?
FBPA coupling cs: -2.9; Sfp inh: -9.2%

How did CCn1c(CNC(=O)COc2ccc(C(C)C)cc2)nnc1SCC(=O)Nc1ccc(F)cc1 do in these assays?
RGS12 GoLoco inh: 2.6%; NPSR antag: inconclusive; FBPA coupling cs: -4.2; ALDH1A1 inh: 28.2µM*; JMJD2E inh: -3.8%; Sfp inh: inconclusive

What do the screens show for `COc1ccc(CCNC(=O)CC2SC(=NCCc3ccccc3)NC2=O)cc1` (configuration not stated)?
RGS12 GoLoco inh: 12.4%; NPSR antag: -0.3%; FBPA coupling cs: 5.0; ALDH1A1 inh: 28.2µM*; JMJD2E inh: -1.3%; Sfp inh: -3.1%

What do the screens show for `COc1cccc(C2c3[nH]c4ccccc4c3C[C@H]3C(=O)N(c4ccccc4C(=O)NCCCN4CCOCC4)C(=O)N23)c1` (some centres not stated)?
FBPA coupling cs: 0.6; Sfp inh: 2.6%

How did O=C(CCN1C(=O)/C(=C/c2ccc(F)cc2)SC1=S)NC1CCS(=O)(=O)C1 (configuration not stated) do in these assays?
Sfp inh: -12.2%
